AmpC inh detg – inhibitors of E. coli AmpC beta-lactamase with detergent; Potency, µM (top dose mostly 114 µM), for inactives: at the top dose activity change, negative = inhibition, most hits filed as inhibitors; hit rate 0.041% among 370,000; P00811; AmpC hydrolysis of nitrocefin, absorbance 480 nm, 0.01% Triton; AID 485294;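 also: 0% = no-compound wells and -100% = no-enzyme wells; nearly all actives have a fitted effect of over 25% in size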
Target sequence (P00811 whole entry, looked up): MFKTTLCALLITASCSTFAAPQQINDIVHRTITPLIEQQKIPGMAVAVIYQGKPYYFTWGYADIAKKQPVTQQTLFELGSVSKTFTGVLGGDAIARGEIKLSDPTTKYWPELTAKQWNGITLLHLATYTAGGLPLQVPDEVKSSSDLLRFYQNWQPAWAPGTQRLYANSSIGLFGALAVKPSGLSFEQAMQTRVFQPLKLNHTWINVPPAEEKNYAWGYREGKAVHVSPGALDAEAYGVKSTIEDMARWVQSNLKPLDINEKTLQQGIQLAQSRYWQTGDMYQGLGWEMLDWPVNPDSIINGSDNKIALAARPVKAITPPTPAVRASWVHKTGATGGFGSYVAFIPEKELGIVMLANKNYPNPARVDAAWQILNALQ
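AmpC (5.3 nM in the dispensed reagent) in 20 mM phosphate pH 7.0 with 0.01% (detergent screen) or 0.0001% Triton X-100 was preincubated with compounds for 15 min at room temperature. Nitrocefin was then added from an 800 uM solution, and hydrolysis was followed at 480 nm.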
HCV inhibitor – inhibitors of hepatitis C virus infection; Huh7.5.1 HCVcc-Cre infection, luciferase reporter, 44 h; Potency, µM (doses to about 41.8 µM), inactives show at the top dose activity change, negative = inhibition, actives largely listed as inhibitors; hit rate 3.4% among 340,000; AID 651820
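Cells (1,000/well) were plated 4 h before compound, then infected with HCVcc-Cre virus (~0.5 moi). After 44 h further culture, infection was read as luciferase luminescence following a 15 min substrate incubation at room temperature.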
Pf growth 96h – P. falciparum growth inhibition at 96 hours; hit rate 6.9% among 320,000; Potency, µM (top dose mostly 28.7 µM), for the others: at the top dose activity change, negative = inhibition, usual class: inhibitors; P. falciparum luciferase reporter growth, 96 h
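P. falciparum expressing integrated firefly luciferase, in erythrocytes at 2% hematocrit, 0.05% parasitemia, incubated with compounds 96 h at 37 C, 5% CO2. Growth inhibition read as loss of luminescence; two-generation exposure targets delayed-death apicoplast inhibitors.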
Pf growth 48h – P. falciparum growth inhibition at 48 hours (one generation); hit rate 5.9% among 310,000; AID 504832; P. falciparum luciferase growth in erythrocytes, 48 h; Potency, µM (doses to about 28.7 µM), without a hit: at the top dose activity change, negative = inhibition, hits mostly inhibitors
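Erythrocytes infected with P. falciparum carrying an integrated firefly luciferase reporter (2% hematocrit, 0.1% parasitemia final) were exposed to compounds in RPMI 1640 with 0.5% Albumax at 37 C, 5% CO2. Growth inhibition was scored as reduced luminescence.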
AMA1 RON2 block – inhibitors of Plasmodium falciparum AMA1-RON2 interaction; Potency, µM (series often up to 58.2 µM), for the others: top-dose activity change, negative = inhibition, usual class: inhibitors; AlphaScreen AMA1-biotinylated RON2 peptide binding; hit rate 0.2% among 360,000; AID 720542;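 also: 0% = vehicle wells and -100% = peptide control; nearly all actives have a fitted effect of over 45% in size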
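AMA1 (3D7) with his tag at 25 nM final met compounds first, then biotinylated RON2 peptide at 25 nM; detection used donor plus acceptor beads, 10 µg/mL apiece, read by AlphaScreen after 30 min at room temperature.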
AmpC no deterg – inhibitors of E. coli AmpC beta-lactamase without detergent | P00811 | AmpC nitrocefin hydrolysis, absorbance 480 nm, 0.0001% Triton | hit rate 0.52% among 330,000 | Potency, µM (top dose mostly 57.1 µM), without a hit: at the top dose activity change, negative = inhibition, hits mostly inhibitors;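 also: plate controls were no compound for no effect and no enzyme for full effect; nearly all actives have a fitted effect of over 20% in size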
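AmpC (5.3 nM in the dispensed reagent) in 20 mM phosphate pH 7.0 with 0.01% (detergent screen) or 0.0001% Triton X-100 was preincubated with compounds for 15 min at room temperature. Nitrocefin was then added from an 800 uM solution, and hydrolysis was followed at 480 nm.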
Active calls of the source: *; ? = inconclusive; . = no result shown; [ ] = remark or other dose. Shown are actives, neighbours in structure and some others; about 11% of the full set was active somewhere. Calls follow the shape of the dose curve; as a rule, active = well fitted curve in the direction sought with a large enough effect; inconclusive = small, poorly fitted or top-dose-only effect, or another doubt; inactive = no such curve, though single readings can be large; an effect the other way counts as inactive or inconclusive. Unless noted, % is scaled to controls: 0 for no effect and ±100 for the full control effect; potency is read from the fitted curve at half-maximal effect.

SMILES	AmpC inh detg	HCV inhibitor	Pf growth 96h	Pf growth 48h	AMA1 RON2 block	AmpC no deterg
Cc1ccccc1NC(=O)Nc1cccs1	-8%	-14%	?	-12%	-3%	-40%
O=C(NNC(=O)c1cccs1)c1ccc2ccccc2c1	0%	23%	1.7µM*	60%	-7%	-17%
CC(C)(c1ccccc1)c1ccc(OCC(O)CNC2CCN(Cc3ccccc3)CC2)cc1 (centres undefined)	3%	8.9µM*	2.1µM*	3.3µM*	?	117%
O=C(NCc1ccccc1)c1ccc(N2CCC3(CC2)CC(c2ccc(Cl)cc2)=NO3)c([N+](=O)[O-])c1	-10%	4.5µM*	?	?	-22%	-34%
O=C(Nc1cc(F)ccc1F)c1ccc(CN2CC(=O)N3CCCCC3C2=O)cc1 (centres undefined)	21%	.	.	.	.	.
C=C[C@@H]1c2c(F)cccc2N(S(=O)(=O)c2ccc(C)cc2)[C@H](c2ccc(OC(C)=O)cc2)C1(C#N)C#N	8%	22µM*	2.6µM*	1.7µM*	-5%	-23%
CCN(C(=O)Cn1nc(Cc2cccnc2)c2ccccc2c1=O)c1ccccc1F	9%	.	.	.	.	.
CCSc1nc(-c2ccc(OC)cc2)cc(-c2ccccc2)c1C#N	?	?	13µM*	.	6%	-32%
Cc1cc(C)c(C(=O)CSc2nc3ccccc3c(=O)[nH]2)cc1C	?	11%	?	?	-1%	18µM*
Cc1cccc(C)c1NC(=O)COC(=O)c1ccc2[nH]c3c(c2c1)CCCC3	-3%	-27%	-1%	-5%	17%	-16%
Cc1cc(C)c(NC(=O)Cn2c(=O)n(CCC(=O)N3CCc4ccccc4C3)c(=O)c3ccccc32)c(C)c1	17%	.	.	.	.	.
O=C(c1cnc(N2CCCCC2)c2ccccc12)N1CCN(c2ccc(Cl)cc2)CC1	-9%	.	.	.	.	.
CC(C)c1ccc(S(=O)(=O)N2CCN(Cc3cccc(F)c3)CC2)cc1	10%	.	.	.	.	.
C[n+]1cccc(/C=N/NC(=O)CC23CC4CC(CC(C4)C2)C3)c1	-8%	7%	0.59µM*	?	7%	-2%
Cc1cc(Cl)ccc1OCc1cc(=O)n2c3c(sc2n1)CCCC3	6%	.	.	.	.	.
COc1ccc(NC(=O)C(=O)NNC(=O)c2cccs2)cc1	-6%	-6%	3.7µM*	23%	63%	-7%
CC(Nc1ccnc2cc(Cl)ccc12)c1ccc(S(N)(=O)=O)cc1 (centres undefined)	7%	-2%	2.3µM*	1.9µM*	13%	-17%
C[C@H](CO)N1C[C@H](C)[C@@H](CN(C)Cc2ccccc2)Oc2c(NC(=O)Cc3ccccc3)cccc2C1=O	.	?	.	.	-12%	233%
C#CCOCCOCCOCCNc1nc(N2CCN(C(=O)Cn3cc(CC(C)O)nn3)CC2)nc(N2CCN(C(=O)[C@H](CCCCN)n3cc(CCCC)nn3)CC2)n1 (some centres undefined)	.	3%	.	.	-7%	.
COc1ccc(-n2ncc(C(=O)NCc3cccs3)c2C2CCN(C(=O)OC(C)(C)C)CC2)cc1	3%	.	.	.	.	.
COc1ccc(CCNC(=O)CCCn2c(=O)c3cccn3c3ccc(F)cc32)cc1OC	9%	.	.	.	.	.
Cc1ccc2nc(SCC(=O)c3c[nH]c4ccccc34)[nH]c2c1	3%	-2%	?	2.9µM*	-11%	-43%
O=C(NCc1ccco1)C(c1ccccc1)N(Cc1ccccc1)C(=O)Cn1nnc2ccccc21 (centres undefined)	-4%	-5%	9.3µM*	-22%	-14%	-18%
O=C(O)c1cccc(NC(=O)c2ccc3c(c2)C(=O)N(c2cccc([N+](=O)[O-])c2)C3=O)c1	-6%	15%	5.9µM*	38%	-8%	-21%
O=c1c2oc3ccccc3c2ncn1Cc1ccc(Br)cc1	3%	.	.	.	.	.
SMILES	AmpC inh detg	HCV inhibitor	Pf growth 96h	Pf growth 48h	AMA1 RON2 block	AmpC no deterg
CCC(=O)Nc1ccccc1-c1nc2ccccc2n(C(C)C(=O)Nc2ccc(OC)cc2)c1=O (centres undefined)	-2%	.	.	.	.	.
Cc1ccc2[nH]c3c(=O)n(CC(=O)N(CCN(C)C)Cc4ccccc4)ncc3c2c1	21%	.	.	.	.	.
Cc1cc(C)c(NC(=O)CSc2nnc(-c3ccccn3)n2N)c(Cl)c1	-8%	12%	-1%	-2%	18µM*	-4%
COc1ccc(CCN2C(=O)c3[nH]nc(-c4ccccc4O)c3C2c2ccccc2)cc1 (centres undefined)	14%	.	.	.	.	.
O=C(CCl)N1CCN(S(=O)(=O)c2ccc3c(c2)CCC3)CC1	-7%	14µM*	?	2.3µM*	-5%	-9%
CC(C)(O)C#Cc1ccc(C(=O)N2CCN(c3ccc(F)cc3)CC2)cc1	-1%	-14%	?	12%	-18%	69%
CCN(c1ccc(C)cc1C)S(=O)(=O)c1nnc(NC(=O)C(C)(C)C)s1	-15%	41%	?	10µM*	-2%	-14%
Cc1ccccc1OCC(O)CO (centres undefined)	.	.	-14%	3%	.	.
Cc1ccc(NC(=O)CSc2nnnn2C2CCCC2)cc1S(=O)(=O)N1CCOCC1	?	1%	8.3µM*	?	-22%	-6%
N#CCCN(C(=O)COC(=O)c1ccc2ccccc2n1)c1ccccc1	5%	12%	-10%	-8%	7%	-4%
CS(=O)(=O)c1ccc(C(=O)NCCN2C(=O)S/C(=C\c3cccnc3)C2=O)cc1[N+](=O)[O-]	-4%	?	?	5.2µM*	-11%	-19%
CCOc1ccc(/C=N/NC(=O)c2ccccc2Cl)cc1CN1CC2CC(C1)c1cccc(=O)n1C2 (centres undefined)	-1%	2.5µM*	-23%	8.3µM*	0%	122%
COC(=O)C1=CNC=C(C(=O)OC)C1c1ccc(Cl)cc1	4%	?	1%	9.3µM*	40%	-3%
Cc1ccc2c(=O)cc(C(=O)Nc3cccc(Cl)c3C)oc2c1C	11%	.	.	.	.	.
COc1ccccc1N1CCN(C(=O)C2CCN(S(=O)(=O)Cc3ccccc3)CC2)CC1	11%	.	.	.	.	.
CCOc1ccc(CCNC(=O)CCc2c(C)nc3c(c(C)nn3-c3ccccc3)c2C)cc1OCC	10%	.	.	.	.	.

Screening data: PubChem, National Center for Advancing Translational Sciences (NCATS)
